Shiga toxin inh = Shiga toxin inhibition. Vero cells, Shiga toxin protein synthesis inhibition reporter. inhibition, % at 38.7 µM. 290,000 compounds, 9.2% hits. AID 2315; in the data active means inhibition mostly above about 28%, no sharp cut-off; inactive means mostly below about 43%; further: 0% is about no effect
NS1 inh = inhibitors of influenza NS1 protein function; Potency, µM (series often up to 46.1 µM), for inactives: top-dose activity, positive = more growth; 270,000 compounds, 0.4% hits; AID 2326; calls by dose curve; further: potency means the concentration at half of the fitted maximal effect; actives are rising curves; nearly all actives have a fitted effect of over 50% in size
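Compounds were scored for reversing the slow growth caused by influenza A NS1 in S. cerevisiae, measured by optical density at 600 nm. Assay medium contained 2% galactose at pH 6.0; NS1-free yeast of the same strain were the positive control.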
Pf growth 96h = inhibits malaria parasite growth, 96 h; P. falciparum luciferase reporter growth, 96 h; Potency, µM (doses to about 28.7 µM), for inactives: at the top dose activity change, negative = inhibition, hits mostly inhibitors; 320,000 compounds, 6.9% hits; AID 504834; further: potency means the concentration at half of the fitted maximal effect; on the % scale 0 is the no-effect control and ±100 the full control effect
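Luminescence readout: decreased luciferase signal marks inhibited growth of reporter-expressing P. falciparum in infected red cells (2% hematocrit, 0.05% parasitemia final), exposed to compound two generations (96 h, 37 C, 5% CO2).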
Pf growth 48h = P. falciparum growth inhibition at 48 hours (one generation); P. falciparum luciferase growth in erythrocytes, 48 h; 310,000 compounds, 5.9% hits; Potency, µM (titrated, usually from 28.7 µM), for the others: at the top dose activity change, negative = inhibition, usual class: inhibitors; further: potency means the concentration at half of the fitted maximal effect; on the % scale 0 is the no-effect control and ±100 the full control effect
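In quantitative HTS format, infected erythrocytes bearing luciferase-reporter parasites were treated for a single generation at 37 C. Luminescence after adding detection reagent served as the growth measure.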
CHX counter = counter-screen hit for Shiga toxin inhibitors, cycloheximide; cell reporter, cycloheximide protein synthesis inhibition counterscreen; max response, %; 300,000 compounds, 12% hits; AID 2314; in the data active means max response mostly above about 13%, no sharp cut-off; inactive means mostly below about 14%; further: read at 38.3 µM for the half of the compounds with a filed dose; 0% is about no effect
Sm TGR inh = inhibitors of Schistosoma mansoni thioredoxin glutathione reductase; purified TGR, DTNB reduction, TNB absorbance 405 nm; Potency, µM (titrated, usually from 114 µM), for inactives: at the highest dose activity change, negative = inhibition, actives largely listed as inhibitors; 360,000 compounds, 3% hits; further: potency means the concentration at half of the fitted maximal effect; on the % scale 0 is the no-effect control and ±100 the full control effect; nearly all actives have a fitted effect of over 60% in size
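First, TGR (20 nM dispensed) and NADPH were mixed with compound. Second, a 15 min room-temperature incubation followed. Third, further NADPH and then DTNB were added to start the reaction. Finally, TNB absorbance was monitored kinetically.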
An asterisk follows results filed as active; i = inactive; ? = inconclusive; . = no result given. Rows were chosen to be rich in hits. Some 21% of all compounds tested hit in one or more screens of this group. Unless noted, the call rests on the fitted dose curve; in most records, active means well fitted curve in the direction sought with a large enough effect; inconclusive means small, poorly fitted or top-dose-only effect, or another doubt; inactive means no such curve, though single readings can be large; an effect the other way counts as inactive or inconclusive.

SMILES	Shiga toxin inh	NS1 inh	Pf growth 96h	Pf growth 48h	CHX counter	Sm TGR inh
Cc1ccc(C)c(NC(=O)C(Sc2ncnc3ccccc23)c2ccccc2)c1 (stereo not drawn)	-3	8%	42%	-3%	5	-11%
CCOc1ccc(-c2nc(CN3CCCC(C(=O)N4CCOCC4)C3)c(C)o2)cc1 (stereo not drawn)	31*	4%	92%	?	18*	-26%
COc1ccc(OCC(=O)NC(=S)Nc2ccccc2F)cc1	22	8%	57%	14%	-2	0%
O=C(CS(=O)(=O)c1ccccc1)Nc1ncc([N+](=O)[O-])s1	-6	26%	1%	12%	-4	?
CC(Oc1ccccc1F)c1nnc(SCC(=O)NCc2ccc3c(c2)OCO3)o1 (stereo not drawn)	.	.	?	?	.	-16%
Clc1ccccc1CN1CCN(/N=C/C=C\c2ccco2)CC1	69*	4%	22%	43%	16*	50µM*
CCC1=NN2C(=N)/C(=C\c3ccc(SCc4ccco4)o3)C(=O)N=C2S1	1	-6%	?	.	-4	50µM*
CCC(Sc1nc2ccccc2o1)C(=O)O (stereo not drawn)	30	.	?	12%	15	3%
COCCNC(=O)/C(C#N)=C/c1c(N2CC(C)OC(C)C2)nc2ccccn2c1=O (stereo not drawn)	-3	-7%	24%	21%	-5	-2%
Cn1c(N2CCCCC2)nc2c1c(=O)n(Cc1cccc(Br)c1)c(=O)n2C	-14	-34%	.	6%	-3	4%
Nc1nc(Nc2ccc(Cl)cc2)nc(NCc2ccco2)c1[N+](=O)[O-]	84*	-2%	?	?	48*	-24%
CNC(=O)c1cnc2sc(N3CCC(C)CC3)nn2c1=O	.	.	.	.	.	6%
O=c1c2c3c(sc2nc2n1CCCC2)CCCCC3	51	-116%	.	23%	44*	-2%
CCc1ccccc1NC(=O)CNC(=O)CNC(=O)c1cccs1	.	.	1%	7%	.	9%
O=[N+]([O-])c1ccc(/C([O-])=C(/C(=S)Nc2ccccc2F)[n+]2ccccc2)cc1	16	.	1%	38%	4	41%
Cn1nc(C(=O)OCC(=O)NC2CCS(=O)(=O)C2)c2ccccc2c1=O (stereo not drawn)	18	.	3%	35%	2	-5%
CC1CCN(C(=O)CSc2nc3ccccc3s2)CC1	45	-15%	163%	.	34*	0%
Cn1c(-c2ccc(F)cc2)cnc1NCc1ccc(F)cc1F	23*	-7%	-28%	19%	13	-18%
COCCn1c(C)cc(C2=NNC(=NC3CC3)SC2)c1C	-37	.	-99%	-25%	-16	-26%
CCCSc1ncc(Cl)c(C(=O)Nc2nc3ccc(OCC)cc3s2)n1	.	.	.	.	.	3%
CCc1cc2cccc(C)c2nc1SCC(=O)N1CCN(C(=O)c2ccco2)CC1	-11	-60%	16%	-4%	-8	3%
NC(=O)COC(=O)[C@H](Cc1c[nH]c2ccccc12)NC(=O)c1ccc(F)cc1	-5	13%	26%	37%	-1	2%
Cc1ccccc1OCCN1C(=O)c2ccccc2C1=O	154*	-8%	44%	44%	47*	14%
Cc1cccc(-n2nnc3c(=O)n(CC(=O)Nc4cc(C)on4)cnc32)c1	-26	1%	2%	15%	-2	0%
c1ccc(-c2ccc(-c3n(-c4ccccn4)c4ccccc4[n+]3-c3ccccn3)cc2)cc1	-3	.	15µM*	?	13	-9%
SMILES	Shiga toxin inh	NS1 inh	Pf growth 96h	Pf growth 48h	CHX counter	Sm TGR inh
CC(=O)Nc1ccc(S(=O)(=O)N2CCN(CCN3CCOCC3)CC2)cc1Cl	-4	5%	15%	2.1µM*	-4	9%
CCc1ccc(S(=O)(=O)Nc2ccc3oc(C)c(C(=O)OCCOC)c3c2)cc1	.	.	.	.	.	2%
Cc1ccc(S(=O)(=O)c2nc(-c3cccs3)oc2SCc2ccc(F)cc2)cc1	.	.	.	.	.	7%
COCC(C)n1c(C)cc(C(=O)COC(=O)c2nc3nc(C)cc(C)n3n2)c1C (stereo not drawn)	-10	4%	.	-6%	2	0%
Cc1cccc(N2CCN(C(=O)CC(NC(=O)c3ccccc3Cl)c3ccccc3)CC2)c1C (stereo not drawn)	-3	14%	?	?	0	1%
Cc1ccccc1OCC(=O)OCC(=O)NCc1cccs1	9	-33%	23%	4%	0	7%
S=C(Nc1ccc(Cl)cc1)c1nc2ccccc2[nH]1	66*	-50%	?	-42%	59*	-1%
Cc1cc(C)cc(NC2=CC(=O)CC(c3ccco3)C2)c1 (stereo not drawn)	43	-7%	.	-15%	-6	-11%
Cc1ccc(NC(=S)Nc2ccc(S(=O)(=O)N3CCOCC3)cc2)cc1S(=O)(=O)N1CCOCC1	-2	.	-19%	1%	-3	16µM*
COc1cc(NC(=O)CCc2nnc3ccc(N4CCC(C)CC4)nn23)cc(OC)c1	2	4%	1.9µM*	-16%	10	3%
CSc1nsc(SCC(=O)Nc2ccc(Br)cn2)n1	78*	-8%	44%	12%	28*	0%
CC1CCc2c(sc(NC(=O)COC(=O)C3CCCO3)c2C#N)C1 (stereo not drawn)	18	-20%	120%	73%	20	-10%
COc1cc(CN2CC(=O)N(c3ccc(C)cc3)C2=S)cc(OC)c1OC	-10	8%	-14%	0.83µM*	0	-7%
Cc1noc(C)c1COC(=O)c1cc(C)n(-c2ccccc2)c1C	38*	-57%	-2%	-12%	51*	-4%
CC(=O)Nc1nnc(SCC(=O)N2C(C)CCCC2C)s1 (stereo not drawn)	-6	-5%	12µM*	3%	-4	-10%
COc1ccc(-n2cc(CNCCCn3ccnc3)c(-c3ccccc3Cl)n2)cc1	-6	1%	20%	1.5µM*	1	?
COc1ccc(-c2nn(-c3ccccc3)cc2C(=O)N(C)C)cc1	-4	-2%	?	34%	-2	0%
CCOc1ccc(CCN2CN(C3CCCCC3)CNC2=S)cc1OCC	-6	1%	-29%	?	1	-2%
CCCn1c(NC(=O)C2CCN(S(=O)(=O)c3cccs3)CC2)nc2ccccc21	-22	-74%	71%	10µM*	0	5%
Oc1ccc(/C=N/N=C/c2ccc(O)cc2)cc1	115*	-1%	8%	?	50*	.
Cc1noc(C)c1S(=O)(=O)NCCN1CCN(c2ccccc2)CC1	-1	-12%	12µM*	8%	-2	0%
